This passage reports binding signal results from article PMC7862700, “An all-to-all approach to the identification of sequence-specific readers for epigenetic DNA modifications on cytosine”.

Holding throughout (test): DAPPL (digital affinity profiling via proximity ligation, sequencing); 10 mM Tris-HCl pH 7.5, 50 mM NaCl, 1 mM DTT, 4% glycerol, room temperature, 30 min; GST-TFs on glutathione beads, 16-mer random dsDNA library, 0.1% formaldehyde crosslink after washing; high values mean tight binding
What all share (conditions): protein: recombinant; tags: N-terminal GST; dsDNA, one strand shown

Assay [1] addresses T1, ERF (Homo sapiens, UniProt P50548 1-548).
T1 sequence: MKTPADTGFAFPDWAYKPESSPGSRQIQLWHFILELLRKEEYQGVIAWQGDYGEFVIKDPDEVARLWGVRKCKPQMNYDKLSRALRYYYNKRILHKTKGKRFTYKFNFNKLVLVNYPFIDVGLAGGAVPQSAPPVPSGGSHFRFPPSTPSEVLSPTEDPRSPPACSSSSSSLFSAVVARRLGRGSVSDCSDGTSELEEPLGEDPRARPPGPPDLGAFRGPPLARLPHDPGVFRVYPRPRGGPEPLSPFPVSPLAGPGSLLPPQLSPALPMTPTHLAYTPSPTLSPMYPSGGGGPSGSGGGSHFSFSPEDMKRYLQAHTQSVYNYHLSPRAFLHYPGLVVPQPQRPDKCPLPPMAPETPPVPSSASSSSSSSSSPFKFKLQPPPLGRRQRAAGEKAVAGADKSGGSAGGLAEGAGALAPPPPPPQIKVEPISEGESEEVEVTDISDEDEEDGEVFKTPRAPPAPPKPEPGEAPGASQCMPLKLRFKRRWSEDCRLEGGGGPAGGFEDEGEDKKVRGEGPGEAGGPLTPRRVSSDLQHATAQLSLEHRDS
In outline: (§1)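 In yeast, human transcription factors were expressed with a GST fusion, then pulled down on glutathione beads and given DNA barcodes. Pooled with a tag-only sample, they were exposed to 200 nmole of a 16-mer random double-stranded DNA library (Tris/NaCl/DTT/glycerol buffer, room temperature, 30 min), washed, crosslinked with 0.1% formaldehyde, proximity-ligated using BsaI/T4 ligase for 1 h at 37 °C, PCR-amplified and read on an Illumina NextSeq500. Each hexamer's frequency of reads for a factor, divided by the matching frequency for the tag-only sample, gives the binding signal.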

Assay [2] concerns the target T2, ETV3L (Homo sapiens, UniProt Q6ZN32 1-361).
T2 sequence: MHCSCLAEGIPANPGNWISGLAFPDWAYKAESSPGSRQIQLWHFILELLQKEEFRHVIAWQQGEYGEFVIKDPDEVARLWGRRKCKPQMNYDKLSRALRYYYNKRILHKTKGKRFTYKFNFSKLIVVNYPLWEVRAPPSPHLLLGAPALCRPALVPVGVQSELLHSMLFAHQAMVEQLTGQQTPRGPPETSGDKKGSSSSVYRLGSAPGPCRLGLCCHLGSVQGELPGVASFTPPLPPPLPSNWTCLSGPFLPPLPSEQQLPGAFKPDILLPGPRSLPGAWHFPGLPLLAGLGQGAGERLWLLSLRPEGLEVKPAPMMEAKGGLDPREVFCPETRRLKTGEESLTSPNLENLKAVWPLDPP
In outline: as §1

Assay [3] addresses T3, ETS2 (Homo sapiens, UniProt P15036 1-469).
T3 sequence: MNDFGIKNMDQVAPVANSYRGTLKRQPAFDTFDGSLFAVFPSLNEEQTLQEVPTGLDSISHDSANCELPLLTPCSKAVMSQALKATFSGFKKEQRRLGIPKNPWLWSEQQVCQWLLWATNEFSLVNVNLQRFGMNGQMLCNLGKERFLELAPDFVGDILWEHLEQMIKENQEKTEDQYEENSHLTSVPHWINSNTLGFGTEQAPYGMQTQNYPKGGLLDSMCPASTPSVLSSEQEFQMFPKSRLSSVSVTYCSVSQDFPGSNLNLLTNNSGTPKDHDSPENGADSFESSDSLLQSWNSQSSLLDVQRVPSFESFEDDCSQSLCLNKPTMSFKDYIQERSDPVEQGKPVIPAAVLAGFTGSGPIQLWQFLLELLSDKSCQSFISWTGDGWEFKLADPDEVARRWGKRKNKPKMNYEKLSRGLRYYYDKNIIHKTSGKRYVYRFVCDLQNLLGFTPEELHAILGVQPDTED
In outline: as §1

Assay [4] deals with T4, SPDEF (Homo sapiens, UniProt O95238 1-335).
T4 sequence: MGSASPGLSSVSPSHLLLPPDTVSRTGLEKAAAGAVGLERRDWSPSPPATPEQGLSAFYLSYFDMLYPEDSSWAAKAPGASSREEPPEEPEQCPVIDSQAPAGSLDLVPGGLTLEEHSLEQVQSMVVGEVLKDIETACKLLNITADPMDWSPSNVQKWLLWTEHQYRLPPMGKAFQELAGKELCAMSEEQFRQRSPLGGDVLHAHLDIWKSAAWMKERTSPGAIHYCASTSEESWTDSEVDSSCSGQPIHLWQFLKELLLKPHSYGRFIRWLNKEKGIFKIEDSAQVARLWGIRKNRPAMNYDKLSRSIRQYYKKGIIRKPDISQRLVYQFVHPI
In outline:
as §1

The target in assay [5] is T5, ETV7 (Homo sapiens, UniProt Q9Y603 1-341).
T5 sequence: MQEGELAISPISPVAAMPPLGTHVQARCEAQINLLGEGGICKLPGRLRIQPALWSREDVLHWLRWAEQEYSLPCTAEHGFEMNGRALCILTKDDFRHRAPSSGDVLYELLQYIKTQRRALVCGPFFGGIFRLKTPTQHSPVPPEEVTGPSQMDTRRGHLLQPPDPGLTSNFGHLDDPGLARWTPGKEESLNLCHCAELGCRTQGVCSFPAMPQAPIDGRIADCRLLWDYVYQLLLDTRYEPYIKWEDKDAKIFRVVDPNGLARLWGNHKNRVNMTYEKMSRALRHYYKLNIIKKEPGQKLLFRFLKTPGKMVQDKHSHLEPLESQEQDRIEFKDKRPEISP
In outline:
as §1

The target of assay [6] is T6, ELF5 (Homo sapiens, UniProt Q9UKW6-2 1-255).
T6 sequence: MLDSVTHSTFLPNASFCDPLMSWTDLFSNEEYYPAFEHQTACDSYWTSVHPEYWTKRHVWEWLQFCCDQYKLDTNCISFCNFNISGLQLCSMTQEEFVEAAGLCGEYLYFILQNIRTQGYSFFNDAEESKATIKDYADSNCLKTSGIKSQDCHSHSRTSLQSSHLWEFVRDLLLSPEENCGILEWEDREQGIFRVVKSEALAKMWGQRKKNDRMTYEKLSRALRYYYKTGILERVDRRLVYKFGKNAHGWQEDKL
In outline:
as §1

Assay [7] has as its target T7, ETV3 (Homo sapiens, UniProt P41162-2 1-143).
T7 sequence: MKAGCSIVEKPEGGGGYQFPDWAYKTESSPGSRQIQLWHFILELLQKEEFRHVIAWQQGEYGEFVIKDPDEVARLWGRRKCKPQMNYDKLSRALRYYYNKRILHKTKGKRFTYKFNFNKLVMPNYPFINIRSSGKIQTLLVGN
In outline:
as §1

In assay [8] the target is ETV6 (Homo sapiens, UniProt P41212 1-452). In outline:
as §1

Sequence of ETV6 (P41212 whole entry): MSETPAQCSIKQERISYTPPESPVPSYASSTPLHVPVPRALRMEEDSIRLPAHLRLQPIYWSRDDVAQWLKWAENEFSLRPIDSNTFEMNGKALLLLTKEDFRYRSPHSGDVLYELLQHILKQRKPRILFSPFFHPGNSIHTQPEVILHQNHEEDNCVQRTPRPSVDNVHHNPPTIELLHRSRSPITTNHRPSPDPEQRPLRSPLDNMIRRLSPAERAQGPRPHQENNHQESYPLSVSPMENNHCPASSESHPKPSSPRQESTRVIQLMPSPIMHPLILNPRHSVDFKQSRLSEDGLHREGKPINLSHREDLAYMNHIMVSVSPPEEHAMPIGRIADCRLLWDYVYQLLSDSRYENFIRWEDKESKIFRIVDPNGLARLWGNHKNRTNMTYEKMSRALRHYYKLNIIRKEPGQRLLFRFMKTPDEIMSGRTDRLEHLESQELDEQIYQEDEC

For TGGTAT, the binding signal is 1.34 fold enrichment (6-mer frequency, TF over GST control) in assay [1]; 1.37 fold enrichment (6-mer frequency, TF over GST control) in assay [2]; 1.33 fold enrichment (6-mer frequency, TF over GST control) in assay [3]; 1.42 fold enrichment (6-mer frequency, TF over GST control) in assay [4]; 1.35 fold enrichment (6-mer frequency, TF over GST control) in assay [5]; 1.37 fold enrichment (6-mer frequency, TF over GST control) in assay [6]. Further, the binding signal in assay [7] is 1.28 fold enrichment (6-mer frequency, TF over GST control); in assay [8], 1.31 fold enrichment (6-mer frequency, TF over GST control).

As to TTTCCA, the binding signal in assay [1] is 1.32 fold enrichment (6-mer frequency, TF over GST control); in assay [2] it was 1.41 fold enrichment (6-mer frequency, TF over GST control); in assay [3], 1.38 fold enrichment (6-mer frequency, TF over GST control); in assay [4], 1.29 fold enrichment (6-mer frequency, TF over GST control); in assay [5], 1.35 fold enrichment (6-mer frequency, TF over GST control); in assay [6], 1.43 fold enrichment (6-mer frequency, TF over GST control). The binding signal in assay [7] was 1.45 fold enrichment (6-mer frequency, TF over GST control); in assay [8], 1.54 fold enrichment (6-mer frequency, TF over GST control).

As for CATAAC, the binding signal in assay [1] was 1.12 fold enrichment (6-mer frequency, TF over GST control); in assay [2], 1.18 fold enrichment (6-mer frequency, TF over GST control); in assay [3], 1.19 fold enrichment (6-mer frequency, TF over GST control); in assay [4], 1.15 fold enrichment (6-mer frequency, TF over GST control); in assay [5], 1.18 fold enrichment (6-mer frequency, TF over GST control); in assay [6], 1.15 fold enrichment (6-mer frequency, TF over GST control). Moreover, the binding signal in assay [7] is 1.17 fold enrichment (6-mer frequency, TF over GST control); in assay [8] it was 1.23 fold enrichment (6-mer frequency, TF over GST control).

In the case of CTTTTA, the binding signal in assay [1] is 1.39 fold enrichment (6-mer frequency, TF over GST control); in assay [2] it was 1.42 fold enrichment (6-mer frequency, TF over GST control); in assay [3] it was 1.32 fold enrichment (6-mer frequency, TF over GST control); in assay [4], 1.18 fold enrichment (6-mer frequency, TF over GST control); in assay [5] it was 1.42 fold enrichment (6-mer frequency, TF over GST control); in assay [6] it was 1.21 fold enrichment (6-mer frequency, TF over GST control). Further, the binding signal in assay [7] is 1.4 fold enrichment (6-mer frequency, TF over GST control); in assay [8], 1.31 fold enrichment (6-mer frequency, TF over GST control).

Regarding TAATCC, the binding signal in assay [1] was 1.12 fold enrichment (6-mer frequency, TF over GST control); in assay [2] it was 1.21 fold enrichment (6-mer frequency, TF over GST control); in assay [3], 1.36 fold enrichment (6-mer frequency, TF over GST control); in assay [4], 1.44 fold enrichment (6-mer frequency, TF over GST control); in assay [5], 1.28 fold enrichment (6-mer frequency, TF over GST control); in assay [6], 1.19 fold enrichment (6-mer frequency, TF over GST control). Besides, the binding signal was 1.29 fold enrichment (6-mer frequency, TF over GST control) in assay [7] and 1.27 fold enrichment (6-mer frequency, TF over GST control) in assay [8].

Consider TCAATT, for which the binding signal is 1.13 fold enrichment (6-mer frequency, TF over GST control) in assay [1]; 1.29 fold enrichment (6-mer frequency, TF over GST control) in assay [2]; 1.17 fold enrichment (6-mer frequency, TF over GST control) in assay [3]; 1.15 fold enrichment (6-mer frequency, TF over GST control) in assay [4]; 1.12 fold enrichment (6-mer frequency, TF over GST control) in assay [5]; 1.13 fold enrichment (6-mer frequency, TF over GST control) in assay [6]. Further, the binding signal is 1.21 fold enrichment (6-mer frequency, TF over GST control) in assay [7] and 1.14 fold enrichment (6-mer frequency, TF over GST control) in assay [8].
